The supplement of paper PMC10849652
Targets with a hit are over-represented here; the source holds about 8,800 in all. About 0.5% of all pairs of compound and target were hits.

Compound: CC(C)(O)CC(=O)NCCn1ccc2ncnc(Nc3ccc(Oc4cccc(C(F)(F)F)c4)c(Cl)c3)c21
Assay: log2 fold change, soluble protein after heating vs DMSO (PISA); higher = thermal stabilisation; K562 lysate, 10 uM; active = over 0.2 and 3.5 SD of the protein, either way, in both replicates (recomputed)
Procedure, shortened: (§1)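 Values give the log-two fold change in thermal stability against solvent controls, from duplicates. Crude K562 extract at 1 mg/mL protein, made by dounce homogenisation in PBS pH 7.4 with 1 mM MgCl2, was treated with 10 μM compound for 30 min. After 3 min heating across 48°C-58°C, aliquots were pooled, adjusted to 0.5% NP-40 at 4°C and centrifuged at 21,000xg for 90 min. The supernatant was measured by TMTpro 16plex LC-MS/MS with channel sums equalised.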

UniProt Q14258, sequence (Q14258 whole entry, looked up): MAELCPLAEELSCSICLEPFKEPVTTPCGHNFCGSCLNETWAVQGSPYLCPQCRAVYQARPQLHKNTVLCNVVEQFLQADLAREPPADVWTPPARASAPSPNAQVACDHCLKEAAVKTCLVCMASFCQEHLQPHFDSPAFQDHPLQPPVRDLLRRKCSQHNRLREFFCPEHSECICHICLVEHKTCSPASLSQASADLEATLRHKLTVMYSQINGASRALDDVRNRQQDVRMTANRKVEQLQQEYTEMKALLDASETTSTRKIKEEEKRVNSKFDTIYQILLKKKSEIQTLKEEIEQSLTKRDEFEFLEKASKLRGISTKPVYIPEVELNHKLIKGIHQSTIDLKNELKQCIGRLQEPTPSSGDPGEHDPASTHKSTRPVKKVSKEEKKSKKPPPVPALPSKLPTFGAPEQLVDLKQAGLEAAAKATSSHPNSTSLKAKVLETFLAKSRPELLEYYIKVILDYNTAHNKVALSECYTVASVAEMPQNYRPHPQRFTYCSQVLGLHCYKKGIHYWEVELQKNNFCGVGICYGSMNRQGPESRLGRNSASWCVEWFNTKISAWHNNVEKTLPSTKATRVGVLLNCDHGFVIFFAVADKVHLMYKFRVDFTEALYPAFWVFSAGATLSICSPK
UniProt A6NFQ2, sequence (A6NFQ2 whole entry, looked up): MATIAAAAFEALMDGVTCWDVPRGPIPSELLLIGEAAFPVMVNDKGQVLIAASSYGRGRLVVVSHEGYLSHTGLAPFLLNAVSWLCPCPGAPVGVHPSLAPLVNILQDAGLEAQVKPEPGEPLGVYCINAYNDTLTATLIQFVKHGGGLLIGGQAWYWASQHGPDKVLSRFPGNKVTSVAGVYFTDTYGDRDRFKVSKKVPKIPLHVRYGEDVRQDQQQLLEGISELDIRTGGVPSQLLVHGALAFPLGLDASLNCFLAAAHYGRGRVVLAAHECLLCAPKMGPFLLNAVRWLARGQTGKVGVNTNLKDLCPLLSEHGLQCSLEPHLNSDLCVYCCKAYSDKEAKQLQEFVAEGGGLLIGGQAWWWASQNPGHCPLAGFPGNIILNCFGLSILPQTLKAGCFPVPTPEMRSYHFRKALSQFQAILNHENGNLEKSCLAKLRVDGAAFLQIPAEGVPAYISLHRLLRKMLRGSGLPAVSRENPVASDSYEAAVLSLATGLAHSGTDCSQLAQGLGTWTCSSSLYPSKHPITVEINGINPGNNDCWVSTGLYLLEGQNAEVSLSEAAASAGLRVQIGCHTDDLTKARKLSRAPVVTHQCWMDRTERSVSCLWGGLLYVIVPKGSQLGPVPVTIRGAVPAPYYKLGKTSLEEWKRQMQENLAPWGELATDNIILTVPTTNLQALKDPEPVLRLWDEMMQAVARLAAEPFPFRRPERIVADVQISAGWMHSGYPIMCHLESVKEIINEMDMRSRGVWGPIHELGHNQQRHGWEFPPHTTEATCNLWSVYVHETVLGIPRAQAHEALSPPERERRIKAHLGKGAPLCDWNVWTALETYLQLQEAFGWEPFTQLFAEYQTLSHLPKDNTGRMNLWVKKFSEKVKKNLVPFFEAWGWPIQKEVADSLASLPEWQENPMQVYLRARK
UniProt Q53H54, sequence (Q53H54 whole entry, looked up): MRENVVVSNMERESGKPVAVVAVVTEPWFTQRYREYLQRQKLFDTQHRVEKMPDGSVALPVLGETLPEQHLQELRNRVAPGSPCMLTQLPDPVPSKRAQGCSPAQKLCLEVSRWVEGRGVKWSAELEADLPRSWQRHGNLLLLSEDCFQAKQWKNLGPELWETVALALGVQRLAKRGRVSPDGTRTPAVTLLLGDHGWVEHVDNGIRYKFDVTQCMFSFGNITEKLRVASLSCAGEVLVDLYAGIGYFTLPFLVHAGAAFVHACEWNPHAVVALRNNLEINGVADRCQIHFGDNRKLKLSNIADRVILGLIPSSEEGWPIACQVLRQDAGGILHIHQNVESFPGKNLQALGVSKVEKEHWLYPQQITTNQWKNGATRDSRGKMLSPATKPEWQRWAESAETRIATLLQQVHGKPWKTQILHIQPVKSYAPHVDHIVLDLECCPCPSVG
UniProt Q9BSJ2, sequence (Q9BSJ2 whole entry, looked up): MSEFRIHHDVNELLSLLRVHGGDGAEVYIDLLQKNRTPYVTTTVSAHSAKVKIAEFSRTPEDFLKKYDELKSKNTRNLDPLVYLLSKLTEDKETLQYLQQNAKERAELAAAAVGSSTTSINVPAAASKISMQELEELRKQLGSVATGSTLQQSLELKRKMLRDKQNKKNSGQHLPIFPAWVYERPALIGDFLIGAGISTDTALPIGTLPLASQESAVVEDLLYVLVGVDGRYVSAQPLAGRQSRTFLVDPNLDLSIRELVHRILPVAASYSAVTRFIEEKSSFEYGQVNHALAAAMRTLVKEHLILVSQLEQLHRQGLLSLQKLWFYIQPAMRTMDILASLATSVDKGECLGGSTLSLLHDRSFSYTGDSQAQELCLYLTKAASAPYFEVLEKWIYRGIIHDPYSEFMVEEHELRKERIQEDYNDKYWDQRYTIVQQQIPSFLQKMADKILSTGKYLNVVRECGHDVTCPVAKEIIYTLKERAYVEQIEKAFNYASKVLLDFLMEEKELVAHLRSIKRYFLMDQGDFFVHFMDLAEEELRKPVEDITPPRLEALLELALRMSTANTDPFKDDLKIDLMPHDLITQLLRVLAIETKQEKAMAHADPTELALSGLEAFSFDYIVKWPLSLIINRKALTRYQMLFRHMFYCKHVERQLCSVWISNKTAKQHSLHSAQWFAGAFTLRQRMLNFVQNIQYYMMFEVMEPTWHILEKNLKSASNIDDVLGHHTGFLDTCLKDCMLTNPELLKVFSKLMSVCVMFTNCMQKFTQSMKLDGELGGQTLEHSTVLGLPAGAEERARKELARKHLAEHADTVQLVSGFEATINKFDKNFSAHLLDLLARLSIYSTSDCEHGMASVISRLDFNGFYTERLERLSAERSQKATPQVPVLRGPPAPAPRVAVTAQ
UniProt Q12800, sequence (Q12800 whole entry, looked up): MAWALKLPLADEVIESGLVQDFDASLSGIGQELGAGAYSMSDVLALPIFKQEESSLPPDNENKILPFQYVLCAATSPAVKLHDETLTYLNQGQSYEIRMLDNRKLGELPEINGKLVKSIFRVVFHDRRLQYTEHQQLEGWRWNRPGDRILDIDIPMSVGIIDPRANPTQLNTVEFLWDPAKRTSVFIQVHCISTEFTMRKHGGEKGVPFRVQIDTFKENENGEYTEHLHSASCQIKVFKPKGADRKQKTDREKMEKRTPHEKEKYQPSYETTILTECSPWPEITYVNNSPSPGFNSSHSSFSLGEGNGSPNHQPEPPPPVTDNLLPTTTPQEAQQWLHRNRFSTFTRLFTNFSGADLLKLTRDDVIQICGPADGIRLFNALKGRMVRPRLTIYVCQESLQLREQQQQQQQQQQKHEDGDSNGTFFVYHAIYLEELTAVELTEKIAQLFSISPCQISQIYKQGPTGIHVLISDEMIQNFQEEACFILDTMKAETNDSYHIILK
UniProt Q6PJ69, sequence (Q6PJ69 whole entry, looked up): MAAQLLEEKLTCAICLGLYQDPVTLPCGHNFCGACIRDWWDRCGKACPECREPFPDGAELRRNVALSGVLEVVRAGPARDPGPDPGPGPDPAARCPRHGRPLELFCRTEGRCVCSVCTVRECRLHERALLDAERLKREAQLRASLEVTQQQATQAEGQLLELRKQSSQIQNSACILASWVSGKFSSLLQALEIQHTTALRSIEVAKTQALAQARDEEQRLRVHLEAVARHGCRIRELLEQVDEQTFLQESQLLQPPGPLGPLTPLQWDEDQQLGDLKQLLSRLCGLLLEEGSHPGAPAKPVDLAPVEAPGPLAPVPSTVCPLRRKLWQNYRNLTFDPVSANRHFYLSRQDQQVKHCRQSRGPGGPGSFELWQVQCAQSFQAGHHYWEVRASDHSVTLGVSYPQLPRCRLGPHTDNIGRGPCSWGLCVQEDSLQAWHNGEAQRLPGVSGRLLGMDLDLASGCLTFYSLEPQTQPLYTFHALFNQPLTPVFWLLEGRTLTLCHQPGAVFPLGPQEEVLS
UniProt Q9BRZ2, sequence (Q9BRZ2 whole entry, looked up): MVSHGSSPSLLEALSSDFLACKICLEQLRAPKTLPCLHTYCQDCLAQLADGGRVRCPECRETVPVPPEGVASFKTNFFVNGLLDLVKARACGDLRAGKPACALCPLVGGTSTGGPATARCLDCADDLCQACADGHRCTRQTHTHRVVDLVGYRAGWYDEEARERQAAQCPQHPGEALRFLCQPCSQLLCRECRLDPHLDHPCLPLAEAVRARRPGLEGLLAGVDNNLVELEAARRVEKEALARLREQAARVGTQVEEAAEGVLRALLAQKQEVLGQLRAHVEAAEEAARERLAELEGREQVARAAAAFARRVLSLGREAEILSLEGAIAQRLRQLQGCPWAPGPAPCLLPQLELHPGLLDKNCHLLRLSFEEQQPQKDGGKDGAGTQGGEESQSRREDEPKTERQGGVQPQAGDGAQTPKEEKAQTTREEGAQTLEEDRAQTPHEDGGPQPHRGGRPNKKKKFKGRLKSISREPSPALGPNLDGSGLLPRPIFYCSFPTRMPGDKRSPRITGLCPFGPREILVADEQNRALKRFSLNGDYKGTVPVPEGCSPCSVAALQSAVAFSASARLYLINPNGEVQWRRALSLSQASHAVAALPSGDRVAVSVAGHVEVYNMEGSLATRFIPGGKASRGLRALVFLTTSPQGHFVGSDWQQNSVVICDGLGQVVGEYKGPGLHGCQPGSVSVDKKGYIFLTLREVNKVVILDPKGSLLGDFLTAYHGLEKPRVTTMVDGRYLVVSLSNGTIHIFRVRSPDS
UniProt P51668, sequence (P51668 whole entry, looked up): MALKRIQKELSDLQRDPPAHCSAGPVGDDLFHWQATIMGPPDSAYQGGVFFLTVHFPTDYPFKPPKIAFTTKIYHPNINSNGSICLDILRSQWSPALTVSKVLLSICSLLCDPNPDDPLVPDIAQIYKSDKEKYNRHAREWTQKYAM
UniProt Q9P0S9, sequence (Q9P0S9 whole entry, looked up): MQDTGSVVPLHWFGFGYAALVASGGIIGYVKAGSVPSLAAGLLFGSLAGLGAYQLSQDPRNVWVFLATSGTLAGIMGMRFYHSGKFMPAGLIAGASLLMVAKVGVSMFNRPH

log2 fold change, inactive:
TRIM25 (UniProt Q14258) 0.055
UBE2D1 (UniProt P51668) 0.073
TPP2 (UniProt Q5VZU9) 0.046
TRMT12 (UniProt Q53H54) 0.063
TCAF2 (UniProt A6NFQ2) -0.017
TRIM56 (UniProt Q9BRZ2) 0.001
TTC27 (UniProt Q6P3X3) 0.046
UBR5 (UniProt O95071) -0.028
TROAP (UniProt Q12815) -0.02
TUBGCP2 isoform 4 (UniProt Q9BSJ2) -0.016
TTC5 (UniProt Q8N0Z6) 0.001
TRIM33 (UniProt H0Y612) -0.084
TP53RK (UniProt Q96S44) -0.008
TFCP2 (UniProt Q12800) -0.028
TIAL1 isoform 2 (UniProt Q01085) -0.001
TRIM65 (UniProt Q6PJ69) -0.035
TTF2 (UniProt Q9UNY4) -0.006
TRAPPC9 isoform 2 (UniProt Q96Q05) -0.025

Compound: CC(C)C1=C2N=C(C=C(N2N=C1)NCC3=CC=CC=C3)NCCCCCCN
Assay: as above
Procedure, shortened: as §1

log2 fold change, inactive:
TOR3A (UniProt Q9H497) -0.001
TRAF2 isoform 2 (UniProt Q12933) -0.051
TBRG4 (UniProt Q969Z0) -0.011
TBL3 (UniProt Q12788) 0.026
UBE3B (UniProt Q7Z3V4) -0.112
TRA2A (UniProt Q13595) 0.21
TJP1 isoform 2 (UniProt Q07157) 0.036
TPM4 isoform 2 (UniProt P67936) -0.034
TUBGCP3 (UniProt Q96CW5) -0.039
TGOLN2 isoform 7 (UniProt O43493) 0.003
TSPAN13 (UniProt O95857) -0.083
TIMELESS (UniProt Q9UNS1) -0.01
TRMT2A (UniProt Q8IZ69) 0.001
TTC12 isoform 2 (UniProt Q9H892) -0.032
TMPO (UniProt P42167) -0.044
TBK1 (UniProt Q9UHD2) 0.047
TGFBRAP1 (UniProt Q8WUH2) -0.014
TMEM14C (UniProt Q9P0S9) -0.135
TMEM164 (UniProt Q5U3C3) -0.035
TPM3 (UniProt P06753) 0.013
TTI2 (UniProt Q6NXR4) -0.004
TBC1D23 (UniProt Q9NUY8) 0.03
TRIM25 (UniProt Q14258) -0.011
UBE2D1 (UniProt P51668) 0.01
TPP2 (UniProt Q5VZU9) -0.041
TRMT12 (UniProt Q53H54) -0.018
TCAF2 (UniProt A6NFQ2) 0.013
TRIM56 (UniProt Q9BRZ2) -0.03
TTC27 (UniProt Q6P3X3) 0.02
UBR5 (UniProt O95071) -0.005
TROAP (UniProt Q12815) 0.037
TUBGCP2 isoform 4 (UniProt Q9BSJ2) -0.006
TTC5 (UniProt Q8N0Z6) 0.042
TRIM33 (UniProt H0Y612) 0.068
TP53RK (UniProt Q96S44) 0.007
TFCP2 (UniProt Q12800) 0.051
TIAL1 isoform 2 (UniProt Q01085) -0.001
TRIM65 (UniProt Q6PJ69) 0.005
TTF2 (UniProt Q9UNY4) -0.02
TRAPPC9 isoform 2 (UniProt Q96Q05) -0.003
